Legend:
Test in all cases: yeast three-hybrid, YBZ-1, SC-Leu-His + 0.5 mM 3-AT, 4 days
Details in all cases: tags: N-Gal4 AD-HA kept; label: inside an RPR1-promoter hybrid RNA with tandem MS2 sites; ssRNA
PUM1 PUF domain R3-CRS = PUM1 PUF domain R3-CRS (Homo sapiens, UniProt Q14671 828-1176, Q939S)
Outline: (§1)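 Repeat regions from input (SC-Leu) and selection (SC-Leu-His + 0.5 mM 3-AT) plates were PCR-amplified and Illumina-sequenced after four days of growth. The cells were strain YBZ-1 with a LexA–MS2 coat fusion and a HIS3 reporter, co-expressing Pumilio-1 PUF domain libraries and matching RNA elements from a centromeric plasmid. The interaction score is the log change in variant frequency from input to selection, taken in log2 with a pseudocount of 1 for absent variants.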

PUM1 PUF domain R8-WWR = PUM1 PUF domain R8-WWR (Homo sapiens, UniProt Q14671 828-1176, N1122W;Y1123W;Q1126R)
Outline: as §1

PUM1 PUF domain R3-SPF = PUM1 PUF domain R3-SPF (Homo sapiens, UniProt Q14671 828-1176, C935S;R936P;Q939F)
Outline: as §1

PUM1 PUF domain R8-GWN = PUM1 PUF domain R8-GWN (Homo sapiens, UniProt Q14671 828-1176, N1122G;Y1123W;Q1126N)
Outline: as §1

PUM1 PUF domain R6-RYR = target: T1, PUM1 PUF domain R6-RYR (Homo sapiens, UniProt Q14671 828-1176, N1043R;Q1047R)
T1 sequence: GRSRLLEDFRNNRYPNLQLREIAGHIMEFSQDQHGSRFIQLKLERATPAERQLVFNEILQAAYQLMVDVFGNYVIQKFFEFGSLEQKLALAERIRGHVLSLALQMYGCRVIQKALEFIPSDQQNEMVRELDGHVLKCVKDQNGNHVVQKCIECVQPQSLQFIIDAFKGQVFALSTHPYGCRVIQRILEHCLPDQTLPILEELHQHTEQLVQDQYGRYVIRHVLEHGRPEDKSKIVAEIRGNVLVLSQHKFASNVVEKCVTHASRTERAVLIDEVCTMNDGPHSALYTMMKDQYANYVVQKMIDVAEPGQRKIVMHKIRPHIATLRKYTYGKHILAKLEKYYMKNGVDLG
Outline: as §1

PUM1 PUF domain R3-PWS = PUM1 PUF domain R3-PWS (Homo sapiens, UniProt Q14671 828-1176, C935P;R936W;Q939S)
Outline: as §1

PUM1 PUF domain R4-DHM = PUM1 PUF domain R4-DHM (Homo sapiens, UniProt Q14671 828-1176, N971D;Q975M)
Sequence of PUM1 PUF domain R4-DHM (Q14671 828-1176 N971D/Q975M): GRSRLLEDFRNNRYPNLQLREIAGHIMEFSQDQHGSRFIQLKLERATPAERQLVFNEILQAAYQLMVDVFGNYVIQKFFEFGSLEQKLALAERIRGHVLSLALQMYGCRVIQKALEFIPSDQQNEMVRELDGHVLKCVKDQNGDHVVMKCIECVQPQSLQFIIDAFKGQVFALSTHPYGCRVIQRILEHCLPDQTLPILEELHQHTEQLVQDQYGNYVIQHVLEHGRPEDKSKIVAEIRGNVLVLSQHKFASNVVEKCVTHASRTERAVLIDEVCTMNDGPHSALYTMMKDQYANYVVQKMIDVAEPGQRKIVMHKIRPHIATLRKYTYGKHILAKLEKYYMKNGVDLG
Outline: as §1

PUM1 PUF domain R3-GCF = PUM1 PUF domain R3-GCF (Homo sapiens, UniProt Q14671 828-1176, C935G;R936C;Q939F)
Sequence of PUM1 PUF domain R3-GCF (Q14671 828-1176 C935G/R936C/Q939F): as the sequence (Q14671 828-1176 N971D/Q975M) above, with C108G, R109C, Q112F, D144N, M148Q counted along it
Outline: as §1

PUM1 PUF domain R3-TGQ = PUM1 PUF domain R3-TGQ (Homo sapiens, UniProt Q14671 828-1176, C935T;R936G)
Sequence of PUM1 PUF domain R3-TGQ (Q14671 828-1176 C935T/R936G): as the sequence (Q14671 828-1176 N971D/Q975M) above, with C108T, R109G, D144N, M148Q counted along it
Outline: as §1

PUM1 PUF domain R8-AWR = PUM1 PUF domain R8-AWR (Homo sapiens, UniProt Q14671 828-1176, N1122A;Y1123W;Q1126R)
Sequence of PUM1 PUF domain R8-AWR (Q14671 828-1176 N1122A/Y1123W/Q1126R): as the sequence (Q14671 828-1176 N971D/Q975M) above, with D144N, M148Q, N295A, Y296W, Q299R counted along it
Outline: as §1

PUM1 PUF domain R5-RMW = PUM1 PUF domain R5-RMW (Homo sapiens, UniProt Q14671 828-1176, C1007R;R1008M;Q1011W)
Outline: as §1

PUM1 PUF domain R7-RSK = PUM1 PUF domain R7-RSK (Homo sapiens, UniProt Q14671 828-1176, S1079R;N1080S;E1083K)
Outline: as §1

PUM1 PUF domain R2-LLL = PUM1 PUF domain R2-LLL (Homo sapiens, UniProt Q14671 828-1176, N899L;Y900L;Q903L)
Sequence of PUM1 PUF domain R2-LLL (Q14671 828-1176 N899L/Y900L/Q903L): as the sequence (Q14671 828-1176 N971D/Q975M) above, with N72L, Y73L, Q76L, D144N, M148Q counted along it
Outline: as §1

PUM1 PUF domain R5-SAG = PUM1 PUF domain R5-SAG (Homo sapiens, UniProt Q14671 828-1176, C1007S;R1008A;Q1011G)
Outline: as §1

PUM1 PUF domain R1-TLR = PUM1 PUF domain R1-TLR (Homo sapiens, UniProt Q14671 828-1176, S863T;R864L;Q867R)
Outline: as §1

PUM1 PUF domain R1-YCR = PUM1 PUF domain R1-YCR (Homo sapiens, UniProt Q14671 828-1176, S863Y;R864C;Q867R)
Outline: as §1

PUM1 PUF domain R1-KRG = PUM1 PUF domain R1-KRG (Homo sapiens, UniProt Q14671 828-1176, S863K;Q867G)
Sequence of PUM1 PUF domain R1-KRG (Q14671 828-1176 S863K/Q867G): as the sequence (Q14671 828-1176 N971D/Q975M) above, with S36K, Q40G, D144N, M148Q counted along it
Outline: as §1

PUM1 PUF domain R1-QRK = PUM1 PUF domain R1-QRK (Homo sapiens, UniProt Q14671 828-1176, S863Q;Q867K)
Sequence of PUM1 PUF domain R1-QRK (Q14671 828-1176 S863Q/Q867K): as the sequence (Q14671 828-1176 N971D/Q975M) above, with S36Q, Q40K, D144N, M148Q counted along it
Outline: as §1

PUM1 PUF domain R5-RNP = PUM1 PUF domain R5-RNP (Homo sapiens, UniProt Q14671 828-1176, C1007R;R1008N;Q1011P)
Sequence of PUM1 PUF domain R5-RNP (Q14671 828-1176 C1007R/R1008N/Q1011P): as the sequence (Q14671 828-1176 N971D/Q975M) above, with D144N, M148Q, C180R, R181N, Q184P counted along it
Outline: as §1

PUM1 PUF domain R5-KPM = PUM1 PUF domain R5-KPM (Homo sapiens, UniProt Q14671 828-1176, C1007K;R1008P;Q1011M)
Sequence of PUM1 PUF domain R5-KPM (Q14671 828-1176 C1007K/R1008P/Q1011M): as the sequence (Q14671 828-1176 N971D/Q975M) above, with D144N, M148Q, C180K, R181P, Q184M counted along it
Outline: as §1

Sequence of PUM1 PUF domain R3-CRS (Q14671 828-1176 Q939S): as the sequence (Q14671 828-1176 N971D/Q975M) above, with Q112S, D144N, M148Q counted along it

GGCUAGAACUAGUGGAUCCCCCGGCGCCCGGCGGCUCGAGCCCGGGUAAGUGUAAGUAGUCUGCAUGCCGCCGGGCGCCAUGCCUGCAGGUCGACUCUAGAAAACAUG
binding signal (PUM1 PUF domain R3-CRS): 2.6 log2 enrichment (interaction score)

GGCUAGAACUAGUGGAUCCCCCGGCGCCCGGCGGCUCGAGCCCGGGUAAGUGUAAAUAGUCUGCAUGCCGCCGGGCGCCAUGCCUGCAGGUCGACUCUAGAAAACAUG
binding signal (PUM1 PUF domain R8-WWR): 4.62 log2 enrichment (interaction score)
binding signal (PUM1 PUF domain R3-SPF): 4.55 log2 enrichment (interaction score)
binding signal (PUM1 PUF domain R8-GWN): 3.4 log2 enrichment (interaction score)
binding signal (PUM1 PUF domain R6-RYR): 3.26 log2 enrichment (interaction score)
binding signal (PUM1 PUF domain R3-PWS): 4.23 log2 enrichment (interaction score)
binding signal (PUM1 PUF domain R3-CRS): 3.28 log2 enrichment (interaction score)
binding signal (PUM1 PUF domain R4-DHM): 5.71 log2 enrichment (interaction score)
binding signal (PUM1 PUF domain R3-GCF): 3.59 log2 enrichment (interaction score)
binding signal (PUM1 PUF domain R3-TGQ): 4.55 log2 enrichment (interaction score)
binding signal (PUM1 PUF domain R8-AWR): 4.49 log2 enrichment (interaction score)

GGCUAGAACUAGUGGAUCCCCCGGCGCCCGGCGGCUCGAGCCCGGGUAAGCGUAAAUAGUCUGCAUGCCGCCGGGCGCCAUGCCUGCAGGUCGACUCUAGAAAACAUG
binding signal (PUM1 PUF domain R8-WWR): 4.84 log2 enrichment (interaction score)
binding signal (PUM1 PUF domain R8-GWN): 5.24 log2 enrichment (interaction score)
binding signal (PUM1 PUF domain R8-AWR): 4.57 log2 enrichment (interaction score)

GGCUAGAACUAGUGGAUCCCCCGGCGCCCGGCGGCUCGAGCCCGGGUAAGUGUCAAUAGUCUGCAUGCCGCCGGGCGCCAUGCCUGCAGGUCGACUCUAGAAAACAUG
binding signal (PUM1 PUF domain R5-RMW): 3.01 log2 enrichment (interaction score)

GGCUAGAACUAGUGGAUCCCCCGGCGCCCGGCGGCUCGAGCCCGGGUAAGUUUAAAUAGUCUGCAUGCCGCCGGGCGCCAUGCCUGCAGGUCGACUCUAGAAAACAUG
binding signal (PUM1 PUF domain R7-RSK): 3.42 log2 enrichment (interaction score)

GGCUAGAACUAGUGGAUCCCCCGGCGCCCGGCGGCUCGAGCCCGGGUAAGUCUAAAUAGUCUGCAUGCCGCCGGGCGCCAUGCCUGCAGGUCGACUCUAGAAAACAUG
binding signal (PUM1 PUF domain R7-RSK): 3.84 log2 enrichment (interaction score)

GGCUAGAACUAGUGGAUCCCCCGGCGCCCGGCGGCUCGAGCCCGGGUAAGUGUAAAGAGUCUGCAUGCCGCCGGGCGCCAUGCCUGCAGGUCGACUCUAGAAAACAUG
binding signal (PUM1 PUF domain R2-LLL): 3.06 log2 enrichment (interaction score)

GGCUAGAACUAGUGGAUCCCCCGGCGCCCGGCGGCUCGAGCCCGGGUAAGUGAAAAUAGUCUGCAUGCCGCCGGGCGCCAUGCCUGCAGGUCGACUCUAGAAAACAUG
binding signal (PUM1 PUF domain R6-RYR): 1.38 log2 enrichment (interaction score)

GGCUAGAACUAGUGGAUCCCCCGGCGCCCGGCGGCUCGAGCCCGGGUAAGUGUGAAUAGUCUGCAUGCCGCCGGGCGCCAUGCCUGCAGGUCGACUCUAGAAAACAUG
binding signal (PUM1 PUF domain R5-SAG): 3.06 log2 enrichment (interaction score)

GGCUAGAACUAGUGGAUCCCCCGGCGCCCGGCGGCUCGAGCCCGGGUAAGUGUAAAUCGUCUGCAUGCCGCCGGGCGCCAUGCCUGCAGGUCGACUCUAGAAAACAUG
binding signal (PUM1 PUF domain R1-TLR): 4.21 log2 enrichment (interaction score)
binding signal (PUM1 PUF domain R1-YCR): 7.03 log2 enrichment (interaction score)
binding signal (PUM1 PUF domain R1-KRG): 2.86 log2 enrichment (interaction score)
binding signal (PUM1 PUF domain R1-QRK): 4.66 log2 enrichment (interaction score)

GGCUAGAACUAGUGGAUCCCCCGGCGCCCGGCGGCUCGAGCCCGGGUAAGUGUAAUUAGUCUGCAUGCCGCCGGGCGCCAUGCCUGCAGGUCGACUCUAGAAAACAUG
binding signal (PUM1 PUF domain R3-SPF): 2.3 log2 enrichment (interaction score)
binding signal (PUM1 PUF domain R3-PWS): 1.88 log2 enrichment (interaction score)
binding signal (PUM1 PUF domain R3-CRS): 0.43 log2 enrichment (interaction score)

GGCUAGAACUAGUGGAUCCCCCGGCGCCCGGCGGCUCGAGCCCGGGUAAGUGUUAAUAGUCUGCAUGCCGCCGGGCGCCAUGCCUGCAGGUCGACUCUAGAAAACAUG
binding signal (PUM1 PUF domain R5-RMW): 0.73 log2 enrichment (interaction score)
binding signal (PUM1 PUF domain R5-RNP): 2.93 log2 enrichment (interaction score)
binding signal (PUM1 PUF domain R5-KPM): 3.06 log2 enrichment (interaction score)

GGCUAGAACUAGUGGAUCCCCCGGCGCCCGGCGGCUCGAGCCCGGGUAAGUGUAAAUUGUCUGCAUGCCGCCGGGCGCCAUGCCUGCAGGUCGACUCUAGAAAACAUG
binding signal (PUM1 PUF domain R1-TLR): 1.83 log2 enrichment (interaction score)
binding signal (PUM1 PUF domain R1-YCR): 7.79 log2 enrichment (interaction score)
binding signal (PUM1 PUF domain R1-KRG): 1.23 log2 enrichment (interaction score)

Source: paper PMC8384837, “Expanding the binding specificity for RNA recognition by a PUF domain”
